Laboratory results as given in PubChem BioAssay.
Inconclusive results are not listed. Activity calls are given as the source filed them.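 How the source made its calls, unless noted: active means inhibition above 50%, about 3 SD of the validation set; inactive means the rest.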

Tests used:
[1] = rapamycin-like changes in RPL19A-GFP expression – cell-based, S. cerevisiae, multiplex flow cytometry, primary screen (AID 1862; in the data active means percent of DMSO control GFP below about 86%;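 further: lower values mimic rapamycin by blocking the RPL19A rise seen in DMSO cells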); settings: S. cerevisiae RPL19A-GFP strain, flow cytometry fluorescence, 3 h; at 10 µM; stronger effect = lower value
[2] = TOR pathway GLN3 branch reporter MEP2-GFP changes – S. cerevisiae, multiplex flow cytometry, primary screen (AID 1867;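 active means GFP response, as percent of the DMSO control, above the screen-wide mean plus 3 SD, about 139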;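 further: median GFP channel fluorescence of barcode-gated MEP2-GFP cells measured by flow cytometry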); settings: S. cerevisiae MEP2-GFP strain, 3 h, at 10 µM, stronger effect = higher value, 100% means same as DMSO wells
[3] = TOR pathway RTG branch CIT2 reporter changes – S. cerevisiae, GFP fusion, multiplex flow cytometry, primary screen (AID 1870;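 active means percent response above a set limit, the screen-wide mean plus 3 SD, cut at about 130% in these data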;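 further: barcoded CIT2-GFP strain pooled with four other GFP strains with rapamycin as positive control; median GFP fluorescence per well over plate mean of DMSO wells so 100% = DMSO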); settings: S. cerevisiae CIT2-GFP expression, 3 h, at 10 µM, stronger effect = higher value
[4] = TOR pathway LAP4-GFP level changes – S. cerevisiae, multiplex flow cytometry, primary screen (AID 1873;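 active means GFP signal, as percent of the solvent control, above the screen mean plus 3 SD, about 149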); settings: S. cerevisiae LAP4-GFP expression, 3 h, at 10 µM, stronger effect = higher value
[5] = yeast AGP1-GFP level changes, GLN3 branch – cell-based, multiplex flow cytometry, S. cerevisiae, primary screen (AID 1887;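 active means GFP signal above the screen-wide mean plus 3 SD, that is over about 124.5% of the solvent control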;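 further: AGP1-GFP fusion strain of S. cerevisiae within a five-strain barcoded multiplex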); settings: 3 h, at 10 µM, stronger effect = higher value
[6] = reduced mouse 2C T cell binding to pMHC/ICAM-1 vesicles – MLPCN validation set, flow cytometry, LFA-1/ICAM-1 modulator project, pilot screen (AID 2523;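 active means response below a set limit, under 55% cells CD8-positive and vesicle-bound, and CD8 cells' 90th-percentile brightness under 279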;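 on vesicle binding response: mean PE anti-B7-1 fluorescence of CD8+ cells relative to row control; 100% = QL9-loaded vesicles with DMSO vehicle in the same plate row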); settings: 2C mouse CD8+ T cells, at 7 µM, stronger effect = lower value; double positive events: measured here: CD8+/vesicle+ event percentage
[7] = biological target: Integrin beta-1 (Homo sapiens) + Integrin alpha-4 (Homo sapiens) (UniProt P13612+P05556); assay: alpha4beta1 integrin LIBS antibody binding reduction – U937 cells, HUTS-21 mAb, flow cytometry, validation set, VLA-4 allosteric modulator project, pilot screen (AID 2674); settings: HUTS-21 LIBS mAb binding, at 6.7 µM, stronger effect = higher value, binding induced by LDV ligand;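 further: antibody binding induced by the VLA-4 ligand LDV present at three times its Kd; 0% = LDV ligand with antibody and no compound and 100% = antibody without LDV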
[8] = calorie-restriction mimetic ROS inhibitors, yeast – validation compound set, pilot screen (AID 2706;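 active means superoxide response below 65% of plate, a cut near 3 SD across the whole screen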;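 further: yeast exposed to compound for one week at 30 degrees C before staining; 100% = mean of all compound wells on the same plate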); settings: S. cerevisiae aging, superoxide DHE fluorescence; at 10 µM; stronger effect = lower value
[9] = biological target: Beta-adrenergic receptor kinase 1 (Homo sapiens) (UniProt P25098); assay: GRK2 binders displacing RNA aptamer, biochemical, validation, human GRK2, bead flow cytometry (AID 488806;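 active means aptamer binding inhibition above 30%, about 3 SD of noise from non-fluorescent compounds; inactive means inhibition at or below 30%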); settings: bead-bound GRK2, FAM-aptamer displacement, at 10 µM, stronger effect = higher value
[10] = biological target: Beta-2 adrenergic receptor (Homo sapiens) (UniProt P07550); assay: agonist-induced loss of surface beta2AR – cell-based, FAP fluorogen, flow cytometry, validation set, pilot screen (AID 504459;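 active means percent response above 42, roughly 3 SD of non-fluorescent test compounds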;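 further: agonist-driven loss of surface beta2AR via internalization measured by FAP dye flow cytometry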); settings: Am2.2-beta2AR cells, at 10 µM, stronger effect = higher value
[11] = biological target: AP-2 complex subunit beta (Homo sapiens) (UniProt P63010); assay: beta-arrestin/AP2 interaction blockers – biochemical, validation set, GST-AP2 beads, flow cytometry, pilot screen (AID 504541;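 active means inhibition above 54%, about 3 SD of non-fluorescent compounds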;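 further: AP2 carries R879A mutation and is captured from E. coli lysate; bead-bound FITC arrestin peptide fluorescence measuring arrestin peptide binding to AP2; 0% = DMSO wells and 100% = excess unlabeled arrestin peptide control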); settings: FITC arrestin peptide, at 10 µM, stronger effect = higher value, AP2 beta2 appendage fragment, R879A mutant
[12] = cytosolic pH regulators acting via V-ATPase – S. cerevisiae, pHLuorin, HTS validation (AID 504600; in the data active means response above about 15%;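 further: plate controls were DMSO for no effect and reference compound for full effect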); settings: V-ATPase proton transport, at 10 µM, stronger effect = higher value
[13] = test system: anti-desmoglein-3 scFv antibody binding to human DSG3; assay: blockers of pathogenic pemphigus antibody–desmoglein-3 binding – biochemical, validation compound set, bead-based, flow cytometry, pilot screen (AID 588368;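 active means binding below the plate cutoff, the plate median minus 3 SD, with a reading above zero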;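 further: signal is the median channel fluorescence of bead-bound GFP antibody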); settings: Protein G beads, DSG3-Fc, scFv-GFP binding, at 10 µM, stronger effect = lower value
[14] = Nile Red efflux blockade in pump-expressing yeast – validation compound set, multiplex, phenotypic, pilot screen (AID 588506;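 active means efflux inhibition above 0.42, the validation set average plus 4 SD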;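 further: Nile Red retained in cells so higher fluorescence means more efflux inhibition; 0 = negative control wells and 1 = enniatin B 25 µM full block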); settings: S. cerevisiae pump-expressing triplex, Nile Red efflux flow cytometry; at 10 µM; stronger effect = higher value; the pumps come from Candida albicans
[15] = biological target: ATP-binding cassette sub-family B member 6 (Homo sapiens) (UniProt Q9NP58); assay: blockers of ABCB6-driven porphyrin uptake – K562-ABCB6 cells, flow cytometry, validation set, pilot screen (AID 588550;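 active means inhibition above the screen-wide mean plus 3 SD, about 51%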;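 further: 0% = DMSO wells and 100% = benzethonium chloride 70 µM positive control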); settings: K562-ABCB6 porphyrin accumulation, 1 h, at 10 µM, stronger effect = higher value
[16] = AML differentiation inducers, ER-HoxA9 marrow cells – cell-based, GFP/MAC1 double positive, flow cytometry, validation set, primary screen (AID 588685;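 active means differentiation response of at least 50%, scaled between solvent and reference control, from cells with both markers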;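 further: compound exposure lasts four days before antibody staining and flow analysis; 0% = DMSO wells and 100% = 5 µM fulvestrant positive control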); settings: stronger effect = higher value, normalized: vehicle 0, fulvestrant 100

Chain of Beta-adrenergic receptor kinase 1 (Homo sapiens) (P25098 whole entry, looked up): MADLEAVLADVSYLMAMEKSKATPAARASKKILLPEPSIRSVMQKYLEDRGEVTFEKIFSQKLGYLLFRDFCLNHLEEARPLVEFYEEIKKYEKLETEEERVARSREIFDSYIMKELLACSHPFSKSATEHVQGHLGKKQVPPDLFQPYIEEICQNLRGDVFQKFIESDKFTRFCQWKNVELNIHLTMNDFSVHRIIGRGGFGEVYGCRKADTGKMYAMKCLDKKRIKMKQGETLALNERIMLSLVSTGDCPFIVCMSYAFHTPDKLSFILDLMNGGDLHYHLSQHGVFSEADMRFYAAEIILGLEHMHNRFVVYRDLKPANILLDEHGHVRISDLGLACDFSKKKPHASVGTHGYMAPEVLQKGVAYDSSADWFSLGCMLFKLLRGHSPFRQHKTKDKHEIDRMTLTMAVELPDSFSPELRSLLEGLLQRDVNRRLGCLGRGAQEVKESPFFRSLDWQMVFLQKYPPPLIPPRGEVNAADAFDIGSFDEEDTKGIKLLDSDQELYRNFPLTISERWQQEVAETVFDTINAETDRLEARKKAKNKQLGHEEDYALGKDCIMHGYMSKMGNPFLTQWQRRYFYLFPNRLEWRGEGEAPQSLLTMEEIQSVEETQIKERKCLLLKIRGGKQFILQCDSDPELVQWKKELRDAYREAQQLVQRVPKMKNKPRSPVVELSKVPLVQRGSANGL
Chain of ATP-binding cassette sub-family B member 6 (Homo sapiens) (Q9NP58 whole entry, looked up): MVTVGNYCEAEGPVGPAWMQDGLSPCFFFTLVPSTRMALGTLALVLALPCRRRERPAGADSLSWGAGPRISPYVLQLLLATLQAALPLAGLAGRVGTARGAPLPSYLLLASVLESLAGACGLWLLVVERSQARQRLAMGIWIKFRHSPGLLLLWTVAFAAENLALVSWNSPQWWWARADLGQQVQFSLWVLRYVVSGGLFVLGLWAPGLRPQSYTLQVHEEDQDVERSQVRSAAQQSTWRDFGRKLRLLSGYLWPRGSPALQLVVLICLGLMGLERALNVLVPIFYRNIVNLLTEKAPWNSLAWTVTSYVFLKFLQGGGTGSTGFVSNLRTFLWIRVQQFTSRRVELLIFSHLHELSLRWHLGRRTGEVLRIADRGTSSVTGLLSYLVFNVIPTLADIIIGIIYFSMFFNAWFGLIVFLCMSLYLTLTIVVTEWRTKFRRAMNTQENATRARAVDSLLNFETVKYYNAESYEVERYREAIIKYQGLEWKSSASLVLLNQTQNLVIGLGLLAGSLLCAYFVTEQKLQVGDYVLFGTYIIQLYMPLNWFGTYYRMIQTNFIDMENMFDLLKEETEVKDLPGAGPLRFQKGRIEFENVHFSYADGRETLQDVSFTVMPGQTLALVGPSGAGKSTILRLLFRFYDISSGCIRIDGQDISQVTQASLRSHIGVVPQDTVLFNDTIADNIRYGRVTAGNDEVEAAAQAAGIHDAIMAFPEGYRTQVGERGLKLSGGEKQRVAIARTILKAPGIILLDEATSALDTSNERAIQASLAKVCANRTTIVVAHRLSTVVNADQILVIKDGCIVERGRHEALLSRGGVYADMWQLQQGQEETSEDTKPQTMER
Chain of AP-2 complex subunit beta (Homo sapiens) (P63010 whole entry, looked up, the tested form may be a part, one chain of several): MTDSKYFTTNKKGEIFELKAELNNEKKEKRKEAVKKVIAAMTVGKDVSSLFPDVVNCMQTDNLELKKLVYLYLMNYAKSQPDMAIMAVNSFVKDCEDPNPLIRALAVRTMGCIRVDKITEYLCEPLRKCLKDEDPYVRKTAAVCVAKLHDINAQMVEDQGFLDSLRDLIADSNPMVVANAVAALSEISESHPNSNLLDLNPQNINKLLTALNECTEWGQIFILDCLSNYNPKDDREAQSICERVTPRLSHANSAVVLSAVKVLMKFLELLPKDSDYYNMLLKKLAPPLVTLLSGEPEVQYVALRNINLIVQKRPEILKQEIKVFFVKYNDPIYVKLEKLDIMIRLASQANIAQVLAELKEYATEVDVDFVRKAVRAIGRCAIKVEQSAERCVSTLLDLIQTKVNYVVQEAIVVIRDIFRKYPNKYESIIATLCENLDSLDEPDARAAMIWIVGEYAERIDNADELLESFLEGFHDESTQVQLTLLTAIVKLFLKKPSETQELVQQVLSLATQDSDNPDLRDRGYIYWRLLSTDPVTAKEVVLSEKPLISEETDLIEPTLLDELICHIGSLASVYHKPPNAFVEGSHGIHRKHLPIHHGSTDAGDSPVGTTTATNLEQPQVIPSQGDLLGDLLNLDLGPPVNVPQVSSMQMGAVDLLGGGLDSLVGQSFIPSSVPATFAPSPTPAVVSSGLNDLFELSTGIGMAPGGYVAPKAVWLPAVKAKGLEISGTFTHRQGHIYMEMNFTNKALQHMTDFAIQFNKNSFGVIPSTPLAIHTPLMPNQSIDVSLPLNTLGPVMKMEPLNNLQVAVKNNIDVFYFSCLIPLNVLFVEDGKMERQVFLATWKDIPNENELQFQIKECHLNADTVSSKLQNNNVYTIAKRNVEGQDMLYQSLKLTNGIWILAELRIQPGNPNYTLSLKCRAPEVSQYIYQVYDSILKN
Chain of Beta-2 adrenergic receptor (Homo sapiens) (P07550 whole entry, looked up): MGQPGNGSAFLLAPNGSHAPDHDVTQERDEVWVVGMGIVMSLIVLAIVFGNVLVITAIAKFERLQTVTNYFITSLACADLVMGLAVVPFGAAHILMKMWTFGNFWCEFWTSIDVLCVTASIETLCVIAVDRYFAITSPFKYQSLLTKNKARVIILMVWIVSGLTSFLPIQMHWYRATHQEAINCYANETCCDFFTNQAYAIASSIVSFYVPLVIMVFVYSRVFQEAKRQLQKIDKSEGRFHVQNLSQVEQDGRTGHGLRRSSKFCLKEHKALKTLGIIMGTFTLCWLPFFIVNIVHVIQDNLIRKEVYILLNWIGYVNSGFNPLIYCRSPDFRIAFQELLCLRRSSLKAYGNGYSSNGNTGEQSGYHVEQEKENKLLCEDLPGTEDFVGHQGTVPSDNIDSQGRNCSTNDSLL
Chain of Integrin beta-1 (Homo sapiens) + Integrin alpha-4 (Homo sapiens) (P05556 whole entry, looked up): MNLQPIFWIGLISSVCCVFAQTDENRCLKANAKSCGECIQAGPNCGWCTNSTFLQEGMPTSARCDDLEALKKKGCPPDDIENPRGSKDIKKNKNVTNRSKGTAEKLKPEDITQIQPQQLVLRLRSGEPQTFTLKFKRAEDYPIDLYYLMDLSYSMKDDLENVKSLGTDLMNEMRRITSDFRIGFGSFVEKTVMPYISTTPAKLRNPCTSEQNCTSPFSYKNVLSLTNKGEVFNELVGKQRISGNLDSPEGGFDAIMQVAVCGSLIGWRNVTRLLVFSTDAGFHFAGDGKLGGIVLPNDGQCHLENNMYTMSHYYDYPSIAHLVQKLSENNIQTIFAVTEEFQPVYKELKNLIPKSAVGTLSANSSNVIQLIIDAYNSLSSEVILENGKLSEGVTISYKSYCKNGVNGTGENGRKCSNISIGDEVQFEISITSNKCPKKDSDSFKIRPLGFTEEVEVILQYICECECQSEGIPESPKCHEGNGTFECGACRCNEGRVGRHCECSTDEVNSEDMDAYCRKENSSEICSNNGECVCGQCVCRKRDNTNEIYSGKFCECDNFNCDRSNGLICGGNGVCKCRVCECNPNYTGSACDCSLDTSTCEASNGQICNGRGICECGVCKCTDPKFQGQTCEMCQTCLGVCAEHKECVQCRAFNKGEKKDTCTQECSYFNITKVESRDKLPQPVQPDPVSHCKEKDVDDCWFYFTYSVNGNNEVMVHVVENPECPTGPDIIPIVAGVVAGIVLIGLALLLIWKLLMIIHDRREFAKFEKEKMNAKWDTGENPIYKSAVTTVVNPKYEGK
Chain of Integrin beta-1 (Homo sapiens) + Integrin alpha-4 (Homo sapiens) (P13612 whole entry, looked up): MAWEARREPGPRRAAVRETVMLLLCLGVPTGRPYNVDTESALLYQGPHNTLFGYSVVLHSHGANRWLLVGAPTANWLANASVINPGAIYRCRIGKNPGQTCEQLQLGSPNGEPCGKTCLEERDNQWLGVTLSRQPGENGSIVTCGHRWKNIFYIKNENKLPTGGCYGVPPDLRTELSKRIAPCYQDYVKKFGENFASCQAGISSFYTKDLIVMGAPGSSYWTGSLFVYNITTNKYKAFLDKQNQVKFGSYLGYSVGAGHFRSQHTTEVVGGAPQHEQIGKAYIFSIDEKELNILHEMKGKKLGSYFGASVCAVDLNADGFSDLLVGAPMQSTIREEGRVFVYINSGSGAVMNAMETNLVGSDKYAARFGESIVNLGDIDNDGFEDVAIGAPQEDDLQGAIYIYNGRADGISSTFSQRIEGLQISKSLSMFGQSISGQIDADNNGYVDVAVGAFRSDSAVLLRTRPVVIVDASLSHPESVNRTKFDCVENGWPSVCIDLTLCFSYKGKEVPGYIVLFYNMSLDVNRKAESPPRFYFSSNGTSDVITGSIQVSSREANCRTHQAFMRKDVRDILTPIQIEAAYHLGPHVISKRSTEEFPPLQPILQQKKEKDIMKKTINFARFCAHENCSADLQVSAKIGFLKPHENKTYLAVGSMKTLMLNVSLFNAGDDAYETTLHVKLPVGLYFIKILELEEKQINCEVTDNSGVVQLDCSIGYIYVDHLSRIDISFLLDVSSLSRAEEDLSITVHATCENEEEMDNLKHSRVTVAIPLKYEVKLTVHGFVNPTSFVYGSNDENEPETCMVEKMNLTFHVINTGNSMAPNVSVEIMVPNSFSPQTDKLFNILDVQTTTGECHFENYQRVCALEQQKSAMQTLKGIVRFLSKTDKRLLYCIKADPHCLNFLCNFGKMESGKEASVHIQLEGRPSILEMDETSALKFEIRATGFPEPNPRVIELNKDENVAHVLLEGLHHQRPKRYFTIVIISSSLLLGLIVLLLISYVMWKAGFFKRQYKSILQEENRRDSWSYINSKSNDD

Cc1ccsc1/C=C/C1=NCCCN1C
67.3%: double positive events [6]
inactive: percent of DMSO control GFP [1] 106% | GFP response vs DMSO [2] 104% | percent response of DMSO control [3] 112% | GFP response vs DMSO [4] 103% | GFP response, % of DMSO [5] 118% | vesicle binding response [6] 168% | inhibition [7] -34.6% | superoxide response (% of plate) [8] 104% | aptamer binding inhibition [9] 1% | response [10] 3.43% | inhibition [11] -5.94% | response [12] 1.52% | binding (% of control) [13] 104% | efflux inhibition (fraction of control) [14] -0.135 | inhibition [15] 1% | differentiation response [16] -3.11%

c1ccc(-c2ccc(C(c3ccccc3)n3ccnc3)cc2)cc1 (stereo not given)
66.2%: double positive events [6]
inactive: percent of DMSO control GFP [1] 99.8% | GFP response vs DMSO [2] 104% | percent response of DMSO control [3] 101% | GFP response vs DMSO [4] 115% | GFP response, % of DMSO [5] 111% | vesicle binding response [6] 187% | inhibition [7] 8.25% | superoxide response (% of plate) [8] 209% | aptamer binding inhibition [9] 7% | response [10] 0.23% | inhibition [11] -14.1% | binding (% of control) [13] 101% | efflux inhibition (fraction of control) [14] -0.04 | inhibition [15] 0% | differentiation response [16] -2.03%
active: response [12] 15.5%

COc1ccc(C(=O)Nc2ncc3c(n2)CC(C)CC3=O)cc1 (stereo not given)
active: inhibition [11] 61.9%
inactive: percent of DMSO control GFP [1] 98% | GFP response vs DMSO [2] 105% | percent response of DMSO control [3] 105% | GFP response vs DMSO [4] 110% | GFP response, % of DMSO [5] 104% | vesicle binding response [6] 83.7% | inhibition [7] -12.7% | superoxide response (% of plate) [8] 99.5% | aptamer binding inhibition [9] -2% | response [10] 2.81% | response [12] -6.31% | binding (% of control) [13] 95.3% | efflux inhibition (fraction of control) [14] 0.01 | inhibition [15] 15% | differentiation response [16] -7.2%
48.3%: double positive events [6]

O=C(NCCNc1ccc(Cl)cc1[N+](=O)[O-])c1cccnc1
inactive: percent of DMSO control GFP [1] 100% | GFP response vs DMSO [2] 102% | percent response of DMSO control [3] 102% | GFP response vs DMSO [4] 106% | GFP response, % of DMSO [5] 98.9% | vesicle binding response [6] 13.3% | inhibition [7] 5.41% | superoxide response (% of plate) [8] 102% | aptamer binding inhibition [9] -6% | response [10] -6.88% | inhibition [11] 20% | response [12] 0.22% | binding (% of control) [13] 100% | efflux inhibition (fraction of control) [14] -0.22 | inhibition [15] 4% | differentiation response [16] 8.02%
57.5%: double positive events [6]

Cc1cccc(-n2c(Cc3ccccc3)n[nH]c2=S)c1
61.2%: double positive events [6]
inactive: percent of DMSO control GFP [1] 93.9% | GFP response vs DMSO [2] 106% | percent response of DMSO control [3] 88.2% | GFP response vs DMSO [4] 124% | GFP response, % of DMSO [5] 100% | vesicle binding response [6] 102% | inhibition [7] -18.2% | superoxide response (% of plate) [8] 103% | aptamer binding inhibition [9] 4% | response [10] -0.19% | inhibition [11] -2.3% | response [12] 1.08% | binding (% of control) [13] 95.5% | efflux inhibition (fraction of control) [14] -0.1 | inhibition [15] 4% | differentiation response [16] -13.6%

O=C(NCCc1ccccc1)C1CCN(C2CCN(Cc3ccco3)CC2)CC1
inactive: percent of DMSO control GFP [1] 98.6% | GFP response vs DMSO [2] 105% | percent response of DMSO control [3] 101% | GFP response vs DMSO [4] 118% | GFP response, % of DMSO [5] 120% | vesicle binding response [6] 159% | inhibition [7] -9.63% | superoxide response (% of plate) [8] 92.6% | aptamer binding inhibition [9] -13% | response [10] -41.8% | inhibition [11] -2.11% | response [12] -0.87% | binding (% of control) [13] 126% | efflux inhibition (fraction of control) [14] -0.04 | inhibition [15] 6% | differentiation response [16] -5.97%
58.9%: double positive events [6]

Cc1[nH]nc(-c2ccc(O)cc2O)c1Oc1ccccc1
61.9%: double positive events [6]
inactive: percent of DMSO control GFP [1] 106% | GFP response vs DMSO [2] 100% | percent response of DMSO control [3] 114% | GFP response vs DMSO [4] 93.3% | GFP response, % of DMSO [5] 103% | vesicle binding response [6] 53.1% | inhibition [7] 4.73% | superoxide response (% of plate) [8] 95.8% | aptamer binding inhibition [9] 1% | response [10] -4.61% | inhibition [11] -10.9% | response [12] -4.45% | binding (% of control) [13] 96.3% | efflux inhibition (fraction of control) [14] -0.32 | inhibition [15] 3% | differentiation response [16] 8.06%

COc1cc2c(cc1OC)C(c1ccc(-c3cc(Cl)ccc3Cl)o1)=NCC2
59.5%: double positive events [6]
active: response [10] 60.6%
inactive: percent of DMSO control GFP [1] 102% | GFP response vs DMSO [2] 109% | percent response of DMSO control [3] 101% | GFP response vs DMSO [4] 75.2% | GFP response, % of DMSO [5] 79.3% | vesicle binding response [6] 228% | inhibition [7] -53.7% | superoxide response (% of plate) [8] 97.5% | aptamer binding inhibition [9] 5% | inhibition [11] 17.6% | response [12] 2.96% | binding (% of control) [13] 101% | efflux inhibition (fraction of control) [14] 0.3 | inhibition [15] 3% | differentiation response [16] -26.4%

COc1ccc(NC(=O)CC2C(=O)N(C)C(=S)N2Cc2ccncc2)cc1 (stereo not given)
54.8%: double positive events [6]
inactive: percent of DMSO control GFP [1] 88% | GFP response vs DMSO [2] 123% | percent response of DMSO control [3] 97.9% | GFP response vs DMSO [4] 75.4% | GFP response, % of DMSO [5] 88.2% | vesicle binding response [6] 194% | inhibition [7] 5.49% | superoxide response (% of plate) [8] 105% | aptamer binding inhibition [9] 0% | response [10] -1.13% | inhibition [11] 0.05% | response [12] -1.16% | binding (% of control) [13] 100% | efflux inhibition (fraction of control) [14] 0.01 | inhibition [15] 8% | differentiation response [16] 1.64%

COC(=O)c1cc(OC)c(OC)cc1NC(=O)CN1C(=O)c2ccccc2C1=O
54.6%: double positive events [6]
inactive: percent of DMSO control GFP [1] 97.1% | GFP response vs DMSO [2] 113% | percent response of DMSO control [3] 93.9% | GFP response vs DMSO [4] 118% | GFP response, % of DMSO [5] 99.4% | vesicle binding response [6] 150% | inhibition [7] -22.3% | superoxide response (% of plate) [8] 103% | aptamer binding inhibition [9] -2% | response [10] -5.28% | inhibition [11] -9.37% | response [12] -5.26% | binding (% of control) [13] 98.4% | efflux inhibition (fraction of control) [14] -0.03 | inhibition [15] 2% | differentiation response [16] -23.2%
